This is an account of results in PubChem BioAssay.

Molecules are shown by their SMILES. Results filed as inconclusive are left out. Activity calls are given as the source filed them.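 Rule for the calls, unless noted: active = inhibition above the screen-wide mean plus 3 SD, about 51%; inactive = the rest.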

Experiment [1] in a line: rapamycin-like changes in RPL19A-GFP expression – cell-based, S. cerevisiae, multiplex flow cytometry, primary screen (AID 1862; in the data active = percent of DMSO control GFP below about 86%;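 note: lower values mimic rapamycin by blocking the RPL19A rise seen in DMSO cells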). Particulars: S. cerevisiae RPL19A-GFP strain, flow cytometry fluorescence, 3 h; at 10 µM; stronger effect = lower value. For orientation: In flow cytometry, cells or beads pass a laser one at a time.
The nature of experiment [2]: TOR pathway GLN3 branch reporter MEP2-GFP changes – S. cerevisiae, multiplex flow cytometry, primary screen (AID 1867;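 active = GFP response, as percent of the DMSO control, above the screen-wide mean plus 3 SD, about 139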;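 note: median GFP channel fluorescence of barcode-gated MEP2-GFP cells measured by flow cytometry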). Particulars: S. cerevisiae MEP2-GFP strain, 3 h, at 10 µM, stronger effect = higher value, 100% means same as DMSO wells.
Experiment [3] can be described thus: TOR pathway RTG branch CIT2 reporter changes – S. cerevisiae, GFP fusion, multiplex flow cytometry, primary screen (AID 1870;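 active = percent response above a set limit, the screen-wide mean plus 3 SD, cut at about 130% in these data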;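 note: barcoded CIT2-GFP strain pooled with four other GFP strains with rapamycin as positive control; median GFP fluorescence per well over plate mean of DMSO wells so 100% = DMSO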). Particulars: S. cerevisiae CIT2-GFP expression, 3 h, at 10 µM, stronger effect = higher value.
Experiment [4] in a line: TOR pathway LAP4-GFP level changes – S. cerevisiae, multiplex flow cytometry, primary screen (AID 1873;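 active = GFP signal, as percent of the solvent control, above the screen mean plus 3 SD, about 149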). Particulars: S. cerevisiae LAP4-GFP expression, 3 h, at 10 µM, stronger effect = higher value.
Experiment [5] is described as follows: yeast AGP1-GFP level changes, GLN3 branch – cell-based, multiplex flow cytometry, S. cerevisiae, primary screen (AID 1887;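 active = GFP signal above the screen-wide mean plus 3 SD, that is over about 124.5% of the solvent control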;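 note: AGP1-GFP fusion strain of S. cerevisiae within a five-strain barcoded multiplex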). Particulars: 3 h, at 10 µM, stronger effect = higher value.
Experiment [6] in a line: reduced mouse 2C T cell binding to pMHC/ICAM-1 vesicles – MLPCN validation set, flow cytometry, LFA-1/ICAM-1 modulator project, pilot screen (AID 2523;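 active = response below a set limit, under 55% cells CD8-positive and vesicle-bound, and CD8 cells' 90th-percentile brightness under 279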;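 for vesicle binding response: mean PE anti-B7-1 fluorescence of CD8+ cells relative to row control; 100% = QL9-loaded vesicles with DMSO vehicle in the same plate row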). Particulars: 2C mouse CD8+ T cells, at 7 µM, stronger effect = lower value; double positive events: measured here: CD8+/vesicle+ event percentage.
In experiment [7] the target is Integrin beta-1 (Homo sapiens) + Integrin alpha-4 (Homo sapiens) (UniProt P13612+P05556). The experiment in a line: alpha4beta1 integrin LIBS antibody binding reduction – U937 cells, HUTS-21 mAb, flow cytometry, validation set, VLA-4 allosteric modulator project, pilot screen (AID 2674;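 active = inhibition above 50%, about 3 SD of the validation set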;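 note: antibody binding induced by the VLA-4 ligand LDV present at three times its Kd; 0% = LDV ligand with antibody and no compound and 100% = antibody without LDV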). Particulars: HUTS-21 LIBS mAb binding, at 6.7 µM, stronger effect = higher value, binding induced by LDV ligand.
Chain of Integrin beta-1 (Homo sapiens) + Integrin alpha-4 (Homo sapiens) (P05556 whole entry, looked up): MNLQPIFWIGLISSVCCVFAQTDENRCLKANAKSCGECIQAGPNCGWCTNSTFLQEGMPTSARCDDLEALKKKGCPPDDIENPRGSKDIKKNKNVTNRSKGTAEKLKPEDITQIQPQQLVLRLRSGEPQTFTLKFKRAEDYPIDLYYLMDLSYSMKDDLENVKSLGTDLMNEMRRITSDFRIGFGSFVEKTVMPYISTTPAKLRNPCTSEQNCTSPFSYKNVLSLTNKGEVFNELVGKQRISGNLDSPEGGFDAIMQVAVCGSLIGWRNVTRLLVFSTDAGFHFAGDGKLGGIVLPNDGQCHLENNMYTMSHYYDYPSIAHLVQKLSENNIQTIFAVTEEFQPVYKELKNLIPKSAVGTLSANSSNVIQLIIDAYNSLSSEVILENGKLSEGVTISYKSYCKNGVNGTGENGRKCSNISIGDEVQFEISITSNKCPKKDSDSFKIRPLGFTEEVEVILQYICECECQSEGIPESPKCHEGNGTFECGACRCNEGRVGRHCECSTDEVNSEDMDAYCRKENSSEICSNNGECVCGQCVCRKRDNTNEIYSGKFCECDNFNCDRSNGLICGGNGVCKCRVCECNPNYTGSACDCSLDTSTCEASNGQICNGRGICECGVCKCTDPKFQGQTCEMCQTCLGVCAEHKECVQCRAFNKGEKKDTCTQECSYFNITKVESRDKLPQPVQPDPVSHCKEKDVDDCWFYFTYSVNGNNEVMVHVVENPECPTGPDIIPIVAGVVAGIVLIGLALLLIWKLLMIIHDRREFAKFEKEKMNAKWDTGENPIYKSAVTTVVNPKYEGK
Chain of Integrin beta-1 (Homo sapiens) + Integrin alpha-4 (Homo sapiens) (P13612 whole entry, looked up): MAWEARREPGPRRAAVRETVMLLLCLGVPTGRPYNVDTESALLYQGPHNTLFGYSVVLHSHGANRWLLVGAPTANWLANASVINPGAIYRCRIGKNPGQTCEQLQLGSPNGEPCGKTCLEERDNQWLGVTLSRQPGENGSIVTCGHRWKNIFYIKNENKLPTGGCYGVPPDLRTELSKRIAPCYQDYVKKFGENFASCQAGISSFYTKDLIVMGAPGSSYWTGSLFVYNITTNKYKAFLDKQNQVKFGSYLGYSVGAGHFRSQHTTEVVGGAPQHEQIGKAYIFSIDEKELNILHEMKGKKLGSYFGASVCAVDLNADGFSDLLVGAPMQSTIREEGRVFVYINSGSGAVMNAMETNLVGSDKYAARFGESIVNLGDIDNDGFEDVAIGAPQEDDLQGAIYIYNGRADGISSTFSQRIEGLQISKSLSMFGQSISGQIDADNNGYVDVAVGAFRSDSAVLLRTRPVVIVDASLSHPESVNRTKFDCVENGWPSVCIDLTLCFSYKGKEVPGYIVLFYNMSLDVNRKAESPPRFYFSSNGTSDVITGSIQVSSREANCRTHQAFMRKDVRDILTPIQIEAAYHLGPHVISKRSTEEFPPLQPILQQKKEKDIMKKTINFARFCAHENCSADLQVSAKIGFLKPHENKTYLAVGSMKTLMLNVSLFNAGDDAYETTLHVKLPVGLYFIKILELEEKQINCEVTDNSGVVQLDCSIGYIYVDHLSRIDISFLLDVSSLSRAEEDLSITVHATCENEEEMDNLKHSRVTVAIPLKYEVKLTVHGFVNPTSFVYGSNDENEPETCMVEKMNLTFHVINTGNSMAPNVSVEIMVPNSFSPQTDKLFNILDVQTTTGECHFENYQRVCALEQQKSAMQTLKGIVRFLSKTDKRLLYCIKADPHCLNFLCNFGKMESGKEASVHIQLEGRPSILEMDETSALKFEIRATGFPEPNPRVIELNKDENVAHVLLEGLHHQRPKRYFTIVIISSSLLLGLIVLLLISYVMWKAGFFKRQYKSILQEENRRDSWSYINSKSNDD

Experiment [8] is described as follows: calorie-restriction mimetic ROS inhibitors, yeast – validation compound set, pilot screen (AID 2706;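 active = superoxide response below 65% of plate, a cut near 3 SD across the whole screen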;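 note: yeast exposed to compound for one week at 30 degrees C before staining; 100% = mean of all compound wells on the same plate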). Particulars: S. cerevisiae aging, superoxide DHE fluorescence; at 10 µM; stronger effect = lower value.
Experiment [9] has as its target Beta-adrenergic receptor kinase 1 (Homo sapiens) (UniProt P25098). The experiment can be described thus: GRK2 binders displacing RNA aptamer, biochemical, validation, human GRK2, bead flow cytometry (AID 488806;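 active = aptamer binding inhibition above 30%, about 3 SD of noise from non-fluorescent compounds; inactive = inhibition at or below 30%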). Particulars: bead-bound GRK2, FAM-aptamer displacement, at 10 µM, stronger effect = higher value.
The target in experiment [10] is Beta-2 adrenergic receptor (Homo sapiens) (UniProt P07550). The experiment in a line: agonist-induced loss of surface beta2AR – cell-based, FAP fluorogen, flow cytometry, validation set, pilot screen (AID 504459;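 active = percent response above 42, roughly 3 SD of non-fluorescent test compounds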;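 note: agonist-driven loss of surface beta2AR via internalization measured by FAP dye flow cytometry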). Particulars: Am2.2-beta2AR cells, at 10 µM, stronger effect = higher value.
Chain of Beta-2 adrenergic receptor (Homo sapiens) (P07550 whole entry, looked up): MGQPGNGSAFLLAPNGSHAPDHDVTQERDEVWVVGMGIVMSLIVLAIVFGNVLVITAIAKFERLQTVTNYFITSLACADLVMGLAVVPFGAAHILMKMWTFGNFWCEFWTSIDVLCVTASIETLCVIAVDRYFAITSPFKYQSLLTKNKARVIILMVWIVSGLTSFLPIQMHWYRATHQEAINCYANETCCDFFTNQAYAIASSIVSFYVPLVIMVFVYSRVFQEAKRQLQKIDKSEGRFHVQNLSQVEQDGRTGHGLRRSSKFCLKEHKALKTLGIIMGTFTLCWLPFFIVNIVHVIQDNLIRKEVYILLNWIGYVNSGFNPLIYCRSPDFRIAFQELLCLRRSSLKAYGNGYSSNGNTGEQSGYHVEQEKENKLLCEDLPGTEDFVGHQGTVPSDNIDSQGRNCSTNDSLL
Experiment [11] concerns the target AP-2 complex subunit beta (Homo sapiens) (UniProt P63010). The experiment can be described thus: beta-arrestin/AP2 interaction blockers – biochemical, validation set, GST-AP2 beads, flow cytometry, pilot screen (AID 504541;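 active = inhibition above 54%, about 3 SD of non-fluorescent compounds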;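 note: AP2 carries R879A mutation and is captured from E. coli lysate; bead-bound FITC arrestin peptide fluorescence measuring arrestin peptide binding to AP2; 0% = DMSO wells and 100% = excess unlabeled arrestin peptide control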). Particulars: FITC arrestin peptide, at 10 µM, stronger effect = higher value, AP2 beta2 appendage fragment, R879A mutant.
Experiment [12] in a line: cytosolic pH regulators acting via V-ATPase – S. cerevisiae, pHLuorin, HTS validation (AID 504600; in the data active = response above about 15%;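 note: plate controls were DMSO for no effect and reference compound for full effect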). Particulars: V-ATPase proton transport, at 10 µM, stronger effect = higher value.
Experiment [13] concerns anti-desmoglein-3 scFv antibody binding to human DSG3. The experiment can be described thus: blockers of pathogenic pemphigus antibody–desmoglein-3 binding – biochemical, validation compound set, bead-based, flow cytometry, pilot screen (AID 588368;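 active = binding below the plate cutoff, the plate median minus 3 SD, with a reading above zero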;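 note: signal is the median channel fluorescence of bead-bound GFP antibody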). Particulars: Protein G beads, DSG3-Fc, scFv-GFP binding, at 10 µM, stronger effect = lower value.
Experiment [14] is described as follows: Nile Red efflux blockade in pump-expressing yeast – validation compound set, multiplex, phenotypic, pilot screen (AID 588506;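 active = efflux inhibition above 0.42, the validation set average plus 4 SD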;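 note: Nile Red retained in cells so higher fluorescence means more efflux inhibition; 0 = negative control wells and 1 = enniatin B 25 µM full block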). Particulars: S. cerevisiae pump-expressing triplex, Nile Red efflux flow cytometry; at 10 µM; stronger effect = higher value; the pumps come from Candida albicans.
For experiment [15], the target named is ATP-binding cassette sub-family B member 6 (Homo sapiens) (UniProt Q9NP58). The experiment in a line: blockers of ABCB6-driven porphyrin uptake – K562-ABCB6 cells, flow cytometry, validation set, pilot screen (AID 588550).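 Note: 0% = DMSO wells and 100% = benzethonium chloride 70 µM positive control.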 Particulars: K562-ABCB6 porphyrin accumulation, 1 h, at 10 µM, stronger effect = higher value.
Chain of ATP-binding cassette sub-family B member 6 (Homo sapiens) (Q9NP58 whole entry, looked up): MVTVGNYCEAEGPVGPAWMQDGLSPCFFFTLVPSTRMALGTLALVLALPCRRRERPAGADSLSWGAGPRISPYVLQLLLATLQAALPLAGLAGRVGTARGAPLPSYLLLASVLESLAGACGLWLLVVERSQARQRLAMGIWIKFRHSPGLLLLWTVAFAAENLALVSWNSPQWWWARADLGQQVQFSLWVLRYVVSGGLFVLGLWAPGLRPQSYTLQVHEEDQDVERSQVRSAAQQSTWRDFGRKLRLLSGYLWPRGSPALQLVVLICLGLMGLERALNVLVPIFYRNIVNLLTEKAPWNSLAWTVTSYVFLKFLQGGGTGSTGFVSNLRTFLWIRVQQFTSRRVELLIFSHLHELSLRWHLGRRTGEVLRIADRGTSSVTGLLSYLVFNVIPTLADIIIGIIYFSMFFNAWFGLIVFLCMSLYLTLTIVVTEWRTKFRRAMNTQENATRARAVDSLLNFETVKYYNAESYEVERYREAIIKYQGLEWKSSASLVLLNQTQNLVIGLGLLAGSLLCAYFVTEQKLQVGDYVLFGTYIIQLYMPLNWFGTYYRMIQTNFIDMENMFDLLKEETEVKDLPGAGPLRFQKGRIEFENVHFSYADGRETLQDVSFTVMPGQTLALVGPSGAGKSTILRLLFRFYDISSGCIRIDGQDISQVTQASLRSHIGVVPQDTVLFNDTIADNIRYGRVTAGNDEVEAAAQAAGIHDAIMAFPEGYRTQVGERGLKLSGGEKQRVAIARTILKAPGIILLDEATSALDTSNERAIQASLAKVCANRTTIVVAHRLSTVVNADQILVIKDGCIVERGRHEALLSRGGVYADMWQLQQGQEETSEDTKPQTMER
Experiment [16] is described as follows: AML differentiation inducers, ER-HoxA9 marrow cells – cell-based, GFP/MAC1 double positive, flow cytometry, validation set, primary screen (AID 588685;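 active = differentiation response of at least 50%, scaled between solvent and reference control, from cells with both markers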;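 note: compound exposure lasts four days before antibody staining and flow analysis; 0% = DMSO wells and 100% = 5 µM fulvestrant positive control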). Particulars: stronger effect = higher value, normalized: vehicle 0, fulvestrant 100.
Experiment [17] is described as follows: hit retest on RPL19A-GFP reporter strain – cell-based, S. cerevisiae, flow cytometry, cherry picks, mother/daughter gates, confirmation (AID 2270;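 active = GFP response below 50% of the DMSO control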). Particulars: 3 h, at 10 µM, stronger effect = lower value, 100 = same GFP as DMSO wells.
A short description of experiment [18]: yeast TOR pathway reporter LAP4-GFP change – cell-based, cherry picks, flow cytometry, mother/daughter gates, confirmation (AID 2271;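 active = GFP response above 150% of the DMSO control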;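 note: ratio of sample to DMSO plate mean so 100% equals DMSO level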). Particulars: S. cerevisiae LAP4-GFP strain, 3 h, at 10 µM, stronger effect = higher value, 100 means same as DMSO control.
The nature of experiment [19]: TOR pathway reporter MEP2-GFP, retest of hits – S. cerevisiae, flow cytometry GFP, cherry picks, confirmation (AID 2272;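 active = GFP response above 150% of the DMSO control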;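 note: ratio of well signal to plate DMSO mean so 100% equals DMSO level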). Particulars: S. cerevisiae MEP2-GFP strain, 3 h, at 10 µM, stronger effect = higher value.
Experiment [20] is described as follows: yeast AGP1-GFP fluorescence change, single-dose – cell-based, flow cytometry, S. cerevisiae, cherry picks, confirmation (AID 2273;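 active = GFP response above 150% of the DMSO level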;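 note: median GFP channel fluorescence over the whole cell population gate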). Particulars: S. cerevisiae AGP1-GFP strain, 3 h, at 10 µM.
Experiment [21] is described as follows: TOR pathway CIT2 reporter hit retest – S. cerevisiae, GFP fusion, cherry picks, mother/daughter gates, confirmation (AID 2274;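 active = GFP response above 150% of the DMSO level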). Particulars: S. cerevisiae CIT2-GFP strain, flow cytometry, 3 h, at 10 µM, stronger effect = higher value.
The mark [22] stands for this setting: measured here: daughter cell gate.
Where [23] appears, read: measured here: mother cell gate.

Chain of AP-2 complex subunit beta (Homo sapiens) (P63010 whole entry, looked up, the tested form may be a part, one chain of several): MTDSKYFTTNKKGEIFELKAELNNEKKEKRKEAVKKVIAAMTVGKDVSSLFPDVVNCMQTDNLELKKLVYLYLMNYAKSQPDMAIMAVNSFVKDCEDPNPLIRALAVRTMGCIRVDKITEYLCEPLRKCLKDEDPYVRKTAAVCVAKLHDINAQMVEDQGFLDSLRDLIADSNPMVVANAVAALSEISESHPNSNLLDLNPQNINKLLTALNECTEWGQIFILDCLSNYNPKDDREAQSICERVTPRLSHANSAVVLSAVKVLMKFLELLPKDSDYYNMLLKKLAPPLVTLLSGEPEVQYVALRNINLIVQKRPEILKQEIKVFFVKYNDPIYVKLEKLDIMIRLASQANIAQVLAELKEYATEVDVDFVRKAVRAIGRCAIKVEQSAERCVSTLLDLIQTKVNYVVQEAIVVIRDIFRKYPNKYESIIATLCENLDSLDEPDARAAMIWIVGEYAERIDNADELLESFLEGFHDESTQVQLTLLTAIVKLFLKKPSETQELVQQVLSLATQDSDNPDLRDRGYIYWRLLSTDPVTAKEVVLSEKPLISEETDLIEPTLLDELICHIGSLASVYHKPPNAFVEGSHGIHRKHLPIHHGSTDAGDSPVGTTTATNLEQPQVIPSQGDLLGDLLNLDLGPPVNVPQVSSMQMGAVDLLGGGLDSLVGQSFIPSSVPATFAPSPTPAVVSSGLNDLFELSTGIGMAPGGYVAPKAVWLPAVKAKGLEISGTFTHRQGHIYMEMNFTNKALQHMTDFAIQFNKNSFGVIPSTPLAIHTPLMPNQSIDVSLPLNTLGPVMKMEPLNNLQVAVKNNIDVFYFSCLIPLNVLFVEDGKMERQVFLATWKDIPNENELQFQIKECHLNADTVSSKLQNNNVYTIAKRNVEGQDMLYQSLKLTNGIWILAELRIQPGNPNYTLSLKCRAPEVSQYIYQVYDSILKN
Chain of Beta-adrenergic receptor kinase 1 (Homo sapiens) (P25098 whole entry, looked up): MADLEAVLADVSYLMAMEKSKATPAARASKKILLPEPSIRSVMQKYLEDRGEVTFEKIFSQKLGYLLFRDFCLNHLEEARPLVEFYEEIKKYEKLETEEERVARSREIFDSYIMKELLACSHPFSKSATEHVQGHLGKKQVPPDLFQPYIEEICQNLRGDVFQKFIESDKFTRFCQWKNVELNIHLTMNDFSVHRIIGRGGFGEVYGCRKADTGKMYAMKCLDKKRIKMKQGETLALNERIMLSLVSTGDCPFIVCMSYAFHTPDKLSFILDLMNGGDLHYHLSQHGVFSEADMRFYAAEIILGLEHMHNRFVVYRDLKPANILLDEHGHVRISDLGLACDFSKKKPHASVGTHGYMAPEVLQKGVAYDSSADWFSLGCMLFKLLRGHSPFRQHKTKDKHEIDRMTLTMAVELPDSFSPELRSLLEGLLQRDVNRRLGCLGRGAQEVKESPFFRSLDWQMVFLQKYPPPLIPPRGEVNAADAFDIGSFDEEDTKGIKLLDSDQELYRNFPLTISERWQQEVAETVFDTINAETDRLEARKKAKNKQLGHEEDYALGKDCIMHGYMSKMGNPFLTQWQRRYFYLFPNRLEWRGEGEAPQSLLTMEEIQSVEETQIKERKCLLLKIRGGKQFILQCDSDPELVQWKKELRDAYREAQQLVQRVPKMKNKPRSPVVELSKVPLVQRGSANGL

As for `COc1ccc(O)c(C2=Nc3ccccc3N=C(c3ccccc3)C2)c1`, the percent of DMSO control GFP in experiment [1] is 94.6% (inactive). The figures for the GFP response vs DMSO in experiment [2] and in experiment [4] were 126% (inactive) and 71.5% (inactive), respectively. Besides, the percent response of DMSO control in [3] is 116% (inactive). In addition, the GFP response, % of DMSO in [5] was 85.2% (inactive). The same molecule returned a double positive events in experiment [6] of 58.3%. Also, the vesicle binding response in experiment [6] is 139% (inactive). The inhibition in experiment [7] was -10% (inactive); in experiment [11], 13% (inactive); in experiment [15] it was 12% (inactive). Also, the superoxide response (% of plate) in experiment [8] was 96.7% (inactive). For the same molecule, the aptamer binding inhibition in experiment [9] was 4% (inactive). Moreover, the response in experiment [10] is -11.7% (inactive); in experiment [12], -3.39% (inactive). Moreover, the binding (% of control) in [13] is 96.9% (inactive). In [14], the efflux inhibition (fraction of control) is 0.34 (inactive). Also, in experiment [16], the differentiation response is 2.46% (inactive).

Consider `CCOC(=O)C1=C(N)Oc2c(c(=O)[nH]c3ccccc23)C1c1ccccc1` (centres undefined), for which the percent of DMSO control GFP in experiment [1] was 100% (inactive). Also, the GFP response vs DMSO was 106% (inactive) in experiment [2] and 112% (inactive) in experiment [4]. The percent response of DMSO control in experiment [3] was 91% (inactive). Moreover, the GFP response, % of DMSO in [5] was 107% (inactive). The same molecule gave a double positive events in experiment [6] of 57.2%. The vesicle binding response in experiment [6] was 179% (inactive). Moreover, the values for the inhibition in [7], in [11] and in experiment [15] were 0.94% (inactive), 1.81% (inactive) and 7% (inactive), respectively. Further, in experiment [8], the superoxide response (% of plate) is 103% (inactive). Further, the aptamer binding inhibition in experiment [9] was 6% (inactive). The figures for the response in [10] and in experiment [12] were 3.69% (inactive) and 1.75% (inactive), respectively. Also, the binding (% of control) in experiment [13] is 104% (inactive). The efflux inhibition (fraction of control) in experiment [14] was 0.01 (inactive). Also, the differentiation response in experiment [16] is -0.8% (inactive).

Take `CCN(CC)c1ccc2cc(-c3nc(-c4ccc(OC)cc4)cs3)c(=O)oc2c1`: the GFP response vs DMSO in experiment [17] is 105% (inactive); in experiment [17] (setting [22]), 103%; in experiment [17] (setting [23]), 106%; in experiment [19] it was 180% (active). Also, the values for the GFP response relative to DMSO in [18], in experiment [18] (measured here: daughter cell gate response) and in experiment [18] (measured here: mother cell gate response) were 138% (inactive), 132% and 135%, respectively. Further, the GFP response, % of DMSO is 108% (inactive) in experiment [20], 160% (active) in experiment [21], 152% in [21] (setting [22]) and 149% in [21] (setting [23]).

As to `Cc1cc(=O)oc2c(CN(C)Cc3ccccc3)c(O)ccc12`, the percent of DMSO control GFP in experiment [1] was 100% (inactive). In addition, the figures for the GFP response vs DMSO in [2] and in experiment [4] were 106% (inactive) and 94.7% (inactive), respectively. Besides, in experiment [3], the percent response of DMSO control is 105% (inactive). For the same molecule, the GFP response, % of DMSO in experiment [5] is 96.2% (inactive). Further, the double positive events in experiment [6] was determined as 62.4%. In addition, the vesicle binding response in [6] is 434% (inactive). For the same molecule, the inhibition in experiment [7] was 12% (inactive); in [11], -2.59% (inactive); in [15], 10% (inactive). In addition, the superoxide response (% of plate) in experiment [8] was 97.6% (inactive). For the same molecule, the aptamer binding inhibition in experiment [9] is 3% (inactive). The response is 0.85% (inactive) in experiment [10] and 1.53% (inactive) in experiment [12]. Moreover, the binding (% of control) in experiment [13] is 97.4% (inactive). Moreover, the efflux inhibition (fraction of control) in experiment [14] was 0.11 (inactive). In addition, in experiment [16], the differentiation response was 0.24% (inactive).

For the molecule `C[N+](C)(C)CCCCCCCCCC[N+](C)(C)C`, the percent of DMSO control GFP in experiment [1] is 94.4% (inactive). For the same molecule, the GFP response vs DMSO in [2] was 129% (inactive); in experiment [4] it was 77% (inactive). In addition, in experiment [3], the percent response of DMSO control was 103% (inactive). For the same molecule, the GFP response, % of DMSO in experiment [5] was 87% (inactive). The molecule also returned a double positive events in experiment [6] of 70%. Also, in experiment [6], the vesicle binding response is 208% (inactive). In addition, the figures for the inhibition in experiment [7], in experiment [11] and in [15] were 3.55% (inactive), -6.99% (inactive) and 12% (inactive), respectively. Further, the superoxide response (% of plate) in experiment [8] was 100% (inactive). Moreover, the aptamer binding inhibition in experiment [9] was 5% (inactive). Also, the response was -10.3% (inactive) in [10] and 0.2% (inactive) in experiment [12]. Also, the binding (% of control) in experiment [13] is 101% (inactive). In addition, the efflux inhibition (fraction of control) in experiment [14] is -0.56 (inactive). Moreover, in experiment [16], the differentiation response is 1.64% (inactive).

What is called inhibition is the change of the read-out against control, counted positive when it falls.
